From PubChem BioAssay
Unmarked numbers belong to inactive results. How the calls were made is not given here.

Biological target: Pantothenate synthetase (Mycobacterium tuberculosis (strain ATCC 25618 / H37Rv)) (UniProt P9WIL5)
Experiment: Recombinant Mtb pantothenate synthetase (PanC) inhibitors, coupled enzyme, confirmatory (AID 375);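 further: 0% = full reaction with vehicle and 100% = no enzyme background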
Details: coupled enzyme assay; at 10 µM, active compounds read high

Chain of Pantothenate synthetase (Mycobacterium tuberculosis (strain ATCC 25618 / H37Rv)) (P9WIL5 whole entry, looked up): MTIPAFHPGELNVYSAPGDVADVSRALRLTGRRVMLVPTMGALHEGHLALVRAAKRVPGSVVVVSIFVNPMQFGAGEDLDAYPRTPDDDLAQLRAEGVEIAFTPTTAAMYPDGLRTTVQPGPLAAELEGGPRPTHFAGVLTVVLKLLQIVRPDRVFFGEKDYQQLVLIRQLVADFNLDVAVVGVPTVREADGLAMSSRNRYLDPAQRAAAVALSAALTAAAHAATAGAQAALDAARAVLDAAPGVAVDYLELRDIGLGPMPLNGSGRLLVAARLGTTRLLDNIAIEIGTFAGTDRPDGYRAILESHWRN

Row | SMILES | inhibition
1 | COc1ccc(CC(=O)N2CCOCC2)cc1OC | 2%
2 | NS(=O)(=O)c1cc2c(cc1C(F)(F)F)NC(Cc1ccccc1)NS2(=O)=O (stereo unspecified) | 0%
3 | COC(=O)c1cc(Br)ccc1-c1ccc(/C=N/n2nnnc2N)o1 | 7%
4 | CCN(CC(=O)Nc1c(C(=O)OC)[nH]c2ccccc12)c1ccc2c(c1)OCO2 | 5%
5 | CC(=O)Nc1ccccc1OCC(=O)c1cc(C)n(Cc2cccs2)c1C | 0%
6 | O=C(c1ccc(S(=O)(=O)N2CCOCC2)cc1)N(c1ccc(F)cc1)C1C=CS(=O)(=O)C1 (stereo unspecified) | 0%
7 | CC(NC(=O)C1CCCN(S(=O)(=O)c2cccs2)C1)c1ccccc1 (stereo unspecified) | 0%
8 | COc1ccc(Cl)cc1N1CC(c2nc3ccccc3[nH]2)CC1=O (stereo unspecified) | 6%
9 | CCOC(=O)N1CCN(C(=O)CSCC(=O)Nc2nc(-c3ccc(OC)cc3)cs2)CC1 | 0%
10 | CCn1c(SCC(=O)c2ccc(C)cc2)nnc1-c1ccoc1C | 2%
11 | Cc1nc2ccc(NC(=O)N3CCC(c4ccccc4)C3)cc2nc1C (stereo unspecified) | 0%
12 | COC(=O)c1cccc(Oc2nc3c(c(=O)n(C)c(=O)n3C)n2C(C)C)c1 | 1%
13 | C=CCn1c2ccccc2c2nnc(SCC(=O)NC(C(=O)OC)C(C)C)nc21 (stereo unspecified) | 4%
14 | O=C(NC(=O)c1cccc(F)c1)OC[C@@H]1CCCN2CCCC[C@H]12 | 0%
15 | CCOC(=O)c1c(NC(=O)OC)sc2c1CCC2 | 0%
16 | COc1ccc(CCNC(=O)c2cc(C(C)C)on2)cc1OC | 1%
